In PubChem BioAssay AID2202239 (National Center for Advancing Translational Sciences (NCATS), 2025):
Activity calls are given as the source filed them. Calls follow the shape of the dose curve; as a rule, active = well fitted inhibition curve with a large enough effect; inactive = flat fitted curve, though single readings scatter. Square brackets hold non-standard residues; d marks the D form. Peptide text beside a SMILES is read from it. * marks the point of attachment. Dolaproine = CO[C@@H]([C@@H]1CCCN1)[C@@H](C)C(=O)O; Dil = CC[C@H](C)[C@H](NC)[C@@H](CC(=O)O)OC; NMe2Val = CC(C)[C@@H](C(=O)*)N(C)C; X1 = C[C@@H](N*)[C@@H](O)c1ccccc1; NMeV = CN[C@H](C(=O)O)C(C)C

Test: Identification of antibody-drug conjugate (ADC) payloads which are substrates of ATP-binding cassette drug efflux transporters: ABCB1-HeLa-KB-8-5-11 cell line with tariquidar
Conditions: KB-8-5-11 (P-gp) + tariquidar, viability, CellTiter-Glo, 48 h
Description: Antibody-drug conjugates (ADCs) feature an antibody recognizing a specific protein joined to a potent toxic payload. Numerous antibody-drug conjugates have received FDA approval; however, clinical resistance arises. Resistance mechanisms include decreased expression or mutation of the antibody target, impaired payload release, or increased expression of ATP-binding cassette (ABC) efflux transporters associated with multidrug resistance. We therefore sought to characterize the interaction of ABC multidrug transporters with ADC payloads. We performed a high-throughput screen with 27 common ADC payloads using cells lines expressing ABC transporters P-glycoprotein (P-gp, encoded by ABCB1) or ABCG2 (encoded by ABCG2). Confirmatory assays were also performed using cells transfected to express P-gp, ABCG2, or MRP1 (encoded by ABCC1). Several commonly used ADC payloads were substrates of P-gp, including calicheamicin gamma1, monomethyl auristatin E, DM1, and DM4. All the pyrrolobenzodiazepines tested - SJG136, SGD-1882, SG2057, and SG3199 - were substrates of P-gp, ABCG2, and MRP1. […] These findings highlight the risk of transporter-mediated resistance with certain ADC payloads and underscore the importance of selecting payloads that evade ABC transporter recognition in future ADC development.
HEK-293 cells were transfected with empty vector (pcDNA) or vector containing the human ABCB1 (MDR-19), ABCG2 (R-5), or ABCC1 gene (MRP1) and were maintained in EMEM with 2 mg/mL G418 added to maintain transporter expression. The HeLa derivative KB-3-1 and the P-gp overexpressing KB-8-5-11 subline were maintained in DMEM; KB-8-5-11 additionally received 100 ng/mL colchicine. H460 parental cells were obtained from the Division of Cancer Treatment and Diagnosis Tumor Repository, National Cancer Institute at Frederick, MD and were cultured in RPMI. The ABCG2 expressing subline H460 MX20 was generated by selecting H460 cells in 20 nM mitoxantrone. Media in all cases was supplemented with 10% FBS and 1% penicillin-streptomycin. We explored 27 common ADC payloads, in two orthogonal, paired cell line sets-a drug selected and transfected set for each transporter--to identify substrates of the ABC transporters P-gp and ABCG2. Compounds were sourced from Levena Biopharma (San Diego, CA), Selleck Chem (Houston, TX), ChemieTek (Indianapolis, IN), or Microsource Discovery Systems (Gaylordsville, CT). Screening was performed as previously described. Briefly, cells were plated at a density of 500 cells/well in 1536 well plates with compounds added using a 1536-head pin tool (Kalypsys, San Diego CA). Cells were incubated with cytotoxic drugs and processed with CellTiter Glo reagent (Promega, Madison, WI) to determine viability after 48 hours. P-gp substrates were identified by comparing compound activity between paired sets of low-expressing (sensitive) and over-expressing (resistant) cell lines.

Row | SMILES | Potency
1 | CC[C@@]1(O)C(=O)OCc2c1cc1n(c2=O)Cc2cc3ccccc3nc2-1 | 375 nM (active)
2 | COc1cc2cc(c1Cl)N(C)C(=O)C[C@H](OC(=O)C(C)C)[C@]1(C)O[C@H]1[C@H](C)[C@@H]1C[C@@](O)(NC(=O)O1)[C@H](OC)C=CC=C(C)C2 | 0.1 nM (active)
3 | CC[C@H](C)[C@@H]([C@@H](CC(=O)N1CCC[C@H]1[C@H](OC)[C@@H](C)C(=O)N[C@H](C)[C@@H](O)c1ccccc1)OC)N(C)C(=O)[C@@H](NC(=O)[C@H](C(C)C)N(C)C)C(C)C | 0.2 nM (active)
4 | CC[C@H](C)[C@@H]([C@@H](CC(=O)N1CCC[C@H]1[C@H](OC)[C@@H](C)C(=O)N[C@@H](Cc1ccccc1)C(=O)O)OC)N(C)C(=O)[C@@H](NC(=O)[C@H](C(C)C)N(C)C)C(C)C (NMe2Val-V[Dil][Dolaproine]F-OH) | 18.8 nM (active)
5 | COc1cccc2c1C(=O)c1c(O)c3c(c(O)c1C2=O)C[C@@](O)(C(=O)CO)CC3OC1CC(N2CCOC(OC)C2)C(O)C(C)O1 (some centres not stated) | 10.6 nM (active)
6 | CC[C@H](C)[C@@H]1NC(=O)CNC(=O)[C@H]2Cc3c([nH]c4cc(O)ccc34)S(=O)C[C@H](NC(=O)CNC1=O)C(=O)N[C@@H](CC(N)=O)C(=O)N1C[C@H](O)C[C@H]1C(=O)N[C@@H]([C@@H](C)[C@@H](O)CO)C(=O)N2 (some centres not stated) | 4200 nM (active)
7 | CC[C@H](C)[C@@H]([C@@H](CC(=O)N1CCC[C@H]1[C@H](OC)[C@@H](C)C(=O)N[C@H](C)[C@@H](O)c1ccccc1)OC)N(C)C(=O)[C@@H](NC(=O)[C@@H](NC)C(C)C)C(C)C (H-[NMeV]V[Dil][Dolaproine]-X1) | 0.2 nM (active)
